According to the supplement of paper PMC9446081:
± gives the standard deviation of the averaged measurements.

target: T1, MurF (UniProt P11880); experiment: relative enzymatic activity vs untreated control (fraction); higher = less inhibition; details: 100 µM; incubation time: 2 h at 37 C
T1 sequence (whole entry): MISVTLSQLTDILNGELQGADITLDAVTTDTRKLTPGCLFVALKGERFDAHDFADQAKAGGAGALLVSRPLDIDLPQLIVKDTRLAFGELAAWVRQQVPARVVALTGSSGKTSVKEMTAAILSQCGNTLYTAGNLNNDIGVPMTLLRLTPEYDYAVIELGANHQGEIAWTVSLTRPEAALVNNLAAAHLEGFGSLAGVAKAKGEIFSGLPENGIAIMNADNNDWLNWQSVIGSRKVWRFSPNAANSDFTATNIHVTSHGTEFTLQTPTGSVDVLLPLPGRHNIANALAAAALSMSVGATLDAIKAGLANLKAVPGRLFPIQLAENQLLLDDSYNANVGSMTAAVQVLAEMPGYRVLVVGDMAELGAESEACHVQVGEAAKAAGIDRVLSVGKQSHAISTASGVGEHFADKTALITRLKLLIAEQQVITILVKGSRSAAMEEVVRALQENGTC
Procedure: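 In vitro enzymatic inhibition assays (ProFoldin kits) for 12 purified essential E. coli enzymes or complexes, each treated with 218 active antibacterial compounds at 100 µM for 2 h at 37°C. Read-outs were fluorescence or absorbance (phosphate detection, dye binding), converted to activity via standard curves and expressed relative to untreated DMSO controls.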

Row | SMILES | relative enzymatic activity
1 | C[C@H]1[C@H](NC(=O)/C(=N\OC(C)(C)C(=O)O)c2csc(N)n2)C(=O)N1S(=O)(=O)O | 1.13 ± 0.55
2 | CC(N)O.Cc1cc(CC(C)CC(C)(C)C)n(O)c(=O)c1 (centres undefined) | 0.592 ± 0.82
3 | COc1cc2c(cc1OC)C(=O)C(CC1CCN(Cc3ccccc3)CC1)C2.Cl (centres undefined) | 0.934 ± 0.17
4 | CON=C(C(=O)NC1C(=O)N2C(C(=O)O)=C(C[N+]3(C)CCCC3)CSC12)c1csc(N)n1.[Cl-] (centres undefined) | 0.962 ± 0.17
5 | CCn1cc(C(=O)O)c(=O)c2cc(F)c(N3CCNC(C)C3)c(F)c21.Cl (centres undefined) | 0.554 ± 0.78
6 | O=c1[nH]c(=O)n(C2CC(O)C(CO)O2)cc1F (centres undefined) | 0.931 ± 0.18
7 | CN(C)c1ccc(O)c2c1CC1CC3C(N(C)C)C(O)=C(C(N)=O)C(=O)C3(O)C(O)=C1C2=O.Cl (centres undefined) | 0.939 ± 0.18
8 | C=C1c2cccc(O)c2C(=O)C2=C(O)C3(O)C(=O)C(C(N)=O)=C(O)C(N(C)C)C3C(O)C12.Cl (centres undefined) | 0.937 ± 0.28
9 | CO/N=C(\C(=O)N[C@@H]1C(=O)N2C(C(=O)O)=C(CSc3nnnn3C)CS[C@H]12)c1csc(N)n1 | 1.16 ± 0.11
10 | Nc1nc(C(=CCC(=O)O)C(=O)NC2C(=O)N3C(C(=O)O)=CCSC23)cs1 (centres undefined) | 0.958 ± 0.24
11 | NCCONC(=O)[C@@H]1CC[C@@H]2CN1C(=O)N2OS(=O)(=O)O | 0.971 ± 0.24
12 | CC[C@H]1OC(=O)C[C@@H](O)[C@H](C)[C@@H](O[C@@H]2O[C@H](C)C[C@H](N(C)C)[C@H]2O)[C@@H](CC=O)C[C@@H](C)C(=O)/C=C/[C@]2(C)O[C@H]2[C@@H]1C | 1.06 ± 0.2
13 | N[C@@H](C(=O)N[C@@H]1C(=O)N2C(C(=O)O)=C(Cl)CC[C@H]12)c1ccccc1 | 0.963 ± 0.22
14 | CO/N=C(\C(=O)N[C@@H]1C(=O)N2C(C(=O)O)=C(C)CS[C@H]12)c1csc(N)n1 | 0.979 ± 0.21
15 | NCC1OC(OC2C(N)CC(N)C(OC3OC(CO)C(O)C(N)C3O)C2O)C(N)CC1O (centres undefined) | 0.932 ± 0.15
16 | NC(=O)N/N=C/c1ccc([N+](=O)[O-])o1 | 0.962 ± 0.21
17 | Cc1nnc(SCC2=C(C(=O)[O-])N3C(=O)C(NC(=O)Cn4cnnn4)C3SC2)s1.[Na+] (centres undefined) | 0.89 ± 0.17
18 | CCC=C(C(=O)NC1C(=O)N2C(C(=O)OCOC(=O)C(C)(C)C)=C(COC(N)=O)CSC12)c1csc(N)n1.Cl (centres undefined) | 0.941 ± 0.21
19 | CC(O)C1C(=O)N2C(C(=O)O)=C(SC3CNC(C(=O)N(C)C)C3)C(C)C12 (centres undefined) | 0.584 ± 0.82
20 | CN(C)C1C(O)=C(C(N)=O)C(=O)C2(O)C(O)=C3C(=O)c4c(O)cccc4C(C)(O)C3CC12.Cl (centres undefined) | 0.964 ± 0.2
21 | Cc1cc(=O)c(C(=O)N[C@@H](C(=O)N[C@@H]2C(=O)N3C(C(=O)O)=C(CSc4nnnn4C)CS[C@H]23)c2ccc(O)cc2)c[nH]1 | 0.92 ± 0.2
22 | CCN1CCN(C(=O)NC(C(=O)NC2C(=O)N3C(C(=O)O)=C(CSc4nnnn4C)CSC23)c2ccc(O)cc2)C(=O)C1=O (centres undefined) | 0.965 ± 0.23
23 | Nc1nc(/C(=N/O)C(=O)N[C@@H]2C(=O)N3C(C(=O)O)=C(/C=C4\CCN([C@@H]5CCNC5)C4=O)CS[C@H]23)ns1 | 1.1 ± 0.069
24 | CC(NCCCc1cccc(C(F)(F)F)c1)c1cccc2ccccc12.Cl (centres undefined) | 0.953 ± 0.19
